This passage reports outcome and AC50 results from PubChem BioAssay (EPA / NIEHS).

Experiment [1] is described as follows: ATG_GLI_CIS: Attagene CIS-FACTORIAL HepG2 Assay for human Zinc Finger Protein GLI1 (AID 2282945). Conditions: HepG2, Attagene cis-factorial reporter mRNA, GLI element; actives raise or lower the signal. Put shortly: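 Bidirectional curve fits relative to DMSO, using reporter mRNA levels from RT-PCR plus capillary electrophoresis. Cells were HepG2 transiently carrying cis-regulated reporter constructs, harvested 24 h after dosing.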

The target of experiment [2] is Bile acid receptor (Homo sapiens) (UniProt Q96RI1). As to the kind of experiment: ATG_IR1_CIS: Attagene CIS-FACTORIAL HepG2 Assay for human Nuclear Receptor Subfamily 1 Group H Member 4 (NR1H4), IR1 submotif (AID 2282946). Conditions: IR1 reporter transcription, actives raise or lower the signal. Put shortly:
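Cells (human HepG2) carry transiently transfected cis-promoter reporter transcription units. Compounds are incubated 24 h, total RNA is reverse-transcribed and amplified, and labelled fragments are resolved by capillary electrophoresis. Curves use DMSO as baseline.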

Experiment [3] in a line: ATG_GRE_CIS: Attagene CIS-FACTORIAL HepG2 Assay for human Glucocorticoid Response Elements (GRE) (AID 2282947). As to conditions: HepG2 GRE cis-reporter, Attagene multiplex mRNA; actives raise or lower the signal. Put shortly: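 Transient MRTU transfection of human HepG2 liver cells; cis-regulated reporters report endogenous factors. 24 h dosing → RNA isolation → RT-PCR → 6-FAM primer extension → HpaI cut → CE fragment analysis. Bidirectional fit, DMSO negative control.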

Experiment [4] is described as follows: ATG_ISRE_CIS: Attagene CIS-FACTORIAL HepG2 Assay for human Interferon Regulatory Factor 1 (IRF1) binding to an Interferon-Stimulated Response Element (ISRE) (AID 2282948). As to conditions: HepG2 ISRE cis-reporter (Attagene), mRNA transcription readout; actives raise or lower the signal. The essentials:
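Cell-based cis-reporter assay; HepG2; 24 h exposure; reporter mRNA by RT-PCR plus capillary electrophoresis fluorescence; activity in either direction scored relative to DMSO.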

A short description of experiment [5]: ATG_M_32_CIS: Attagene CIS-FACTORIAL HepG2 Assay for M32 Transcription Factor (Internal Marker) (AID 2282949).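 Further: background control marker of the multiplexed CIS panel rather than a real target.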 Conditions: HepG2 Attagene cis-factorial M32 reporter, mRNA; actives raise or lower the signal. The essentials: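 Fluorescent capillary electrophoresis peaks of HpaI-digested, FAM-labelled RT-PCR reporter products give the signal. Source: transiently transfected human liver HepG2 cells, 24 h after chemical dosing; bidirectional fitting against DMSO.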

Experiment [6] in a line: ATG_M_06_CIS: Attagene CIS-FACTORIAL HepG2 Assay for M06 Transcription Factor (Internal Marker) (AID 2282950). As to conditions: HepG2 Attagene CIS-FACTORIAL M06 internal marker reporter; actives raise or lower the signal. Put shortly:
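Fluorescence-labelled RT-PCR products from cis-promoter reporter units, cut with HpaI and resolved by capillary electrophoresis, give the signal. Cells are human HepG2, dosed for 24 h. Serves as background control, fitted relative to DMSO.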

The target of experiment [7] is Hypoxia-inducible factor 1-alpha (Homo sapiens) (UniProt Q16665). As to the kind of experiment: ATG_HIF1a_CIS: Attagene CIS-FACTORIAL HepG2 Assay for human Hypoxia Inducible Factor 1 (HIF1A) (AID 2282951). As to conditions: HepG2 Attagene cis-factorial HIF1a reporter transcription; actives raise or lower the signal. The essentials: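 In this multiplexed cell assay, HepG2 cells bearing transfected cis reporters are dosed for 24 h and reporter mRNA is read by RT-PCR plus capillary electrophoresis; signal increases and decreases are both scored against DMSO.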

The target in experiment [8] is Hepatocyte nuclear factor 6 (Homo sapiens) (UniProt Q9UBC0). As to the kind of experiment: ATG_HNF6_CIS: Attagene CIS-FACTORIAL HepG2 Assay for human Hepatocyte Nuclear Factor 6 (HNF6) (AID 2282952). Conditions: HepG2 Attagene cis-factorial HNF6 reporter transcription; actives raise or lower the signal. Put shortly: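 Cells are HepG2 carrying transiently transfected cis-promoter reporter units. Treatment lasts 24 h, after which reporter transcripts are reverse-transcribed, amplified, FAM-labelled and sized by capillary electrophoresis. DMSO serves as baseline.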

Experiment [9] has as its target Heat shock factor protein 1 (Homo sapiens) (UniProt Q00613). The experiment is described as follows: ATG_HSE_CIS: Attagene CIS-FACTORIAL HepG2 Assay for human Heat Shock Transcription Factor 1 (HSE) (AID 2282953). As to conditions: HepG2 HSE cis-reporter, Attagene RNA transcription; actives raise or lower the signal. The essentials: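 After a 24 h incubation with test chemical, transfected HepG2 cells were harvested for RNA; reporter transcripts were measured by RT-PCR and capillary electrophoresis. Values reflect gain or loss of signal relative to DMSO.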

The nature of experiment [10]: ATG_MRE_CIS: Attagene CIS-FACTORIAL HepG2 Assay for human Metal Responsive Element (MRE) (AID 2282954). As to conditions: HepG2 MRE cis-reporter transcription, Attagene multiplex; actives raise or lower the signal. The essentials: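 Transient MRTU transfection of HepG2 (FuGene 6); 24 h dosing; total RNA → oligo(dT) RT, PCR, 6-FAM primer extension, HpaI cut, CE. Bidirectional fit vs DMSO.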

Experiment [11] in a line: ATG_PBREM_CIS: Attagene CIS-FACTORIAL HepG2 Assay for human Phenobarbital-responsive Enhancer Module (PBREM) (AID 2282955). As to conditions: HepG2 PBREM cis-reporter, Attagene multiplexed transcription; actives raise or lower the signal. The essentials: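 After a 24 h incubation with test chemical, transfected HepG2 cells yield total RNA; reporter-specific RT-PCR products are fluorescently labelled, HpaI-digested and resolved by capillary electrophoresis against ROX size standards.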

Experiment [12] has as its target Paired box protein Pax-6 (Homo sapiens) (UniProt P26367). As to the kind of experiment: ATG_Pax6_CIS: Attagene CIS-FACTORIAL HepG2 Assay for human Paired Box 6 (PAX6) (AID 2282956). Conditions: HepG2 CIS-FACTORIAL PAX6 reporter transcription, RNA readout; actives raise or lower the signal. The essentials: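 Multiplexed cis-reporter HepG2 system; 24 h treatment; reporter mRNA read by RT-PCR/CE fluorescence; bidirectional fit vs DMSO.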

Experiment [13] is described as follows: ATG_PXRE_CIS: Attagene CIS-FACTORIAL HepG2 Assay for human Pregnane X Receptor Element (PXRE) (AID 2282957). Conditions: HepG2 Attagene CIS-FACTORIAL PXRE reporter, mRNA; actives raise or lower the signal. Put shortly: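 Multiplexed cis-reporter assay in transiently transfected human HepG2 cells; 24 h chemical exposure. Reporter transcripts quantified by RT-PCR with fluorescent labeling and capillary electrophoresis.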

The nature of experiment [14]: ATG_PPRE_CIS: Attagene CIS-FACTORIAL HepG2 Assay for human Peroxisome Proliferator-activated Response Element (PPRE) (AID 2282958). Conditions: HepG2 PPRE cis-element reporter, Attagene transcription factor profiling; actives raise or lower the signal. Put shortly:
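Multiplexed reporter transcription units under cis-regulatory promoters were transfected into HepG2 cells to capture endogenous factor activity. A 24 h incubation preceded RNA isolation and fluorescent RT-PCR fragment analysis.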

Experiment [15] is described as follows: ATG_RORE_CIS: Attagene CIS-FACTORIAL HepG2 Assay for human RAR-related Orphan Receptor Element (RORE) (AID 2282959). Conditions: HepG2 Attagene cis-factorial RORE reporter, mRNA; actives raise or lower the signal. Put shortly: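 Fluorescence intensity of reporter-specific cDNA fragments, separated by capillary electrophoresis, gives the signal. Source: HepG2 liver cells transiently transfected with cis-element reporters and exposed 24 h; DMSO-normalized bidirectional fit.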

Experiment [16] is described as follows: ATG_Sox_CIS: Attagene CIS-FACTORIAL HepG2 Assay for human SRY-box transcription factor (SOX) (AID 2282960). Conditions: HepG2 Attagene cis-factorial SOX reporter, mRNA; actives raise or lower the signal. Put shortly:
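After 24 h of chemical treatment, transfected HepG2 reporter cells are lysed for total RNA. Transcript levels come from RT-PCR with labelled primer extension and capillary electrophoresis, analysed bidirectionally versus DMSO.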

The target in experiment [17] is Transcription factor Sp1 (Homo sapiens) (UniProt P08047). The experiment is described as follows: ATG_Sp1_CIS: Attagene CIS-FACTORIAL HepG2 Assay for human Specificity Protein 1 (Sp1) (AID 2282961). As to conditions: HepG2 Sp1 cis-reporter transcription, actives raise or lower the signal. Put shortly:
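Sp1-driven reporter mRNA, read as capillary electrophoresis fluorescence after RT-PCR, in transiently transfected HepG2 cells dosed for 24 h; signal change in either direction relative to DMSO.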

Experiment [18] is described as follows: ATG_SREBP_CIS: Attagene CIS-FACTORIAL HepG2 Assay for human Sterol Regulatory Element Binding (SREBP) (AID 2282962). Conditions: HepG2 Attagene cis-factorial SREBP reporter, mRNA; actives raise or lower the signal. Put shortly:
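mRNA induction of transfected cis-promoter reporters in HepG2 cells, 24 h post-dose. Detection: RT-PCR with 6-FAM-labelled products, HpaI digest, capillary electrophoresis. DMSO served as negative control and baseline.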

Experiment [19] deals with Signal transducer and activator of transcription 3 (Homo sapiens) (UniProt P40763). The experiment is described as follows: ATG_STAT3_CIS: Attagene CIS-FACTORIAL HepG2 Assay for human Signal Transducer and Activator of Transcription 3 (STAT3) (AID 2282963). Conditions: HepG2, Attagene cis-factorial STAT3 reporter transcription; actives raise or lower the signal. The essentials:
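Endogenous STAT3-responsive cis-element activity was read in transiently transfected HepG2 cells after 24 h treatment. Reporter transcripts were quantified via RT-PCR and capillary electrophoresis, with DMSO as negative control and bidirectional curve fitting.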

Experiment [20] in a line: ATG_TA_CIS: Attagene CIS-FACTORIAL HepG2 Assay for human TA Basal Promoter (AID 2282964). As to conditions: HepG2 Attagene CIS-factorial TA basal promoter reporter; actives raise or lower the signal. Put shortly:
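Multiplexed mRNA reporter assay, HepG2, 24 h. Reporter cDNA amplified, 6-FAM primer-extended, HpaI-cut, CE-sized; DMSO = negative control and baseline.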

Active and inactive are the calls of the source. How the source made its calls: active means hit-call score of the fitted dose curve at least 0.9, where 1 is the maximum; inactive means score below 0.9.

Sequence of Hypoxia-inducible factor 1-alpha (Homo sapiens) (Q16665 whole entry, looked up): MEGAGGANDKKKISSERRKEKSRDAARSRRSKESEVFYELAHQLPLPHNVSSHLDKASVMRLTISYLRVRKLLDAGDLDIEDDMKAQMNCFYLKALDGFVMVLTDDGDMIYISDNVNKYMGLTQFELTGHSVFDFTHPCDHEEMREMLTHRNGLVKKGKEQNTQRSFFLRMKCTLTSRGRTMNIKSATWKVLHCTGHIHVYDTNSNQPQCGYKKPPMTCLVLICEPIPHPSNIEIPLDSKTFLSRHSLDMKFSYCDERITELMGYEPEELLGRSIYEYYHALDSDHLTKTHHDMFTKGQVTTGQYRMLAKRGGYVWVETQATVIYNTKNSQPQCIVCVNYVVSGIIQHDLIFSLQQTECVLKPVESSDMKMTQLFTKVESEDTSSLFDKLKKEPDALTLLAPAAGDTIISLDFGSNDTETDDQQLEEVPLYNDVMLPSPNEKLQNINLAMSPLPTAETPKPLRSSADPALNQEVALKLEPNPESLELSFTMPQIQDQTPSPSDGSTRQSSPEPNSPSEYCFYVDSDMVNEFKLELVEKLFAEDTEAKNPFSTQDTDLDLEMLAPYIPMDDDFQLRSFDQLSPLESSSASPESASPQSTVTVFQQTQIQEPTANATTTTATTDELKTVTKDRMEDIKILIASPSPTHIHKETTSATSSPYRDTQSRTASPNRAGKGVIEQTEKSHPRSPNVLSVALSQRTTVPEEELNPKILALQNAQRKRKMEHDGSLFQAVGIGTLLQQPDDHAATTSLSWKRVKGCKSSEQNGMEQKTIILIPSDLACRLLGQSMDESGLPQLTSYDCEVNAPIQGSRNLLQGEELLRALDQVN
Sequence of Bile acid receptor (Homo sapiens) (Q96RI1 whole entry, looked up, the tested form may be a part): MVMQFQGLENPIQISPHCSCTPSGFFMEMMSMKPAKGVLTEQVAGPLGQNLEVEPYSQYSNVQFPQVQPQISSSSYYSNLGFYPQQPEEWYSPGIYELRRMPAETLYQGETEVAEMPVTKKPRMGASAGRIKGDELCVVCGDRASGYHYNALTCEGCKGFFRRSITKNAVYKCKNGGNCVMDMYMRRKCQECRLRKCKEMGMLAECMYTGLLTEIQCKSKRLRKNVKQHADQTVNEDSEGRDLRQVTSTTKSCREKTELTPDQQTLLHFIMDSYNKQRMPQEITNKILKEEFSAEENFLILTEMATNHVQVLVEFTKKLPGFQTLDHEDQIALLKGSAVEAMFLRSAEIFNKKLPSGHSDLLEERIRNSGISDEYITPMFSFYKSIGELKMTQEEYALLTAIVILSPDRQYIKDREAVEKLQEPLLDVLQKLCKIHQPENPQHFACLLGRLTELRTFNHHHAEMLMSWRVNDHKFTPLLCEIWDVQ
Sequence of Transcription factor Sp1 (Homo sapiens) (P08047 whole entry, looked up): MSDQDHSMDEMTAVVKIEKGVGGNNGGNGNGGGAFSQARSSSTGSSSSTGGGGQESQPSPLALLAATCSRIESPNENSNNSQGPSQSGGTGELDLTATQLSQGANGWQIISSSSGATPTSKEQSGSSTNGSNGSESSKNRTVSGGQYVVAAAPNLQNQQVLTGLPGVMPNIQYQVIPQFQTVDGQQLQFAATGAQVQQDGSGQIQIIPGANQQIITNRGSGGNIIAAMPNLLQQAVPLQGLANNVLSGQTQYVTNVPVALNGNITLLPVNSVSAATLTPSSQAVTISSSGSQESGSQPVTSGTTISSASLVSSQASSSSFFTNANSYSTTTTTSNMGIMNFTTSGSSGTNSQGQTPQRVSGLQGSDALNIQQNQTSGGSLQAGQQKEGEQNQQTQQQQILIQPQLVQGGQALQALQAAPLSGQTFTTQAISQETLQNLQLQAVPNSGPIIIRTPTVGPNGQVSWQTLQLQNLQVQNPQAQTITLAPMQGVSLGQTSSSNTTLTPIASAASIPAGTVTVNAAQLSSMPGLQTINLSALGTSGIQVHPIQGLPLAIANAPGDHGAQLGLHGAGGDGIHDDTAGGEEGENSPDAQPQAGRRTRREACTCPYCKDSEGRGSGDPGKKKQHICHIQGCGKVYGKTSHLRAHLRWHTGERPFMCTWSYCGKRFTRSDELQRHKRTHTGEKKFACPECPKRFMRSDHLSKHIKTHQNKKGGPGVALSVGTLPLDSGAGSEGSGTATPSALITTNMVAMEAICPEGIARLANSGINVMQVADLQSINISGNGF
Sequence of Hepatocyte nuclear factor 6 (Homo sapiens) (Q9UBC0 whole entry, looked up): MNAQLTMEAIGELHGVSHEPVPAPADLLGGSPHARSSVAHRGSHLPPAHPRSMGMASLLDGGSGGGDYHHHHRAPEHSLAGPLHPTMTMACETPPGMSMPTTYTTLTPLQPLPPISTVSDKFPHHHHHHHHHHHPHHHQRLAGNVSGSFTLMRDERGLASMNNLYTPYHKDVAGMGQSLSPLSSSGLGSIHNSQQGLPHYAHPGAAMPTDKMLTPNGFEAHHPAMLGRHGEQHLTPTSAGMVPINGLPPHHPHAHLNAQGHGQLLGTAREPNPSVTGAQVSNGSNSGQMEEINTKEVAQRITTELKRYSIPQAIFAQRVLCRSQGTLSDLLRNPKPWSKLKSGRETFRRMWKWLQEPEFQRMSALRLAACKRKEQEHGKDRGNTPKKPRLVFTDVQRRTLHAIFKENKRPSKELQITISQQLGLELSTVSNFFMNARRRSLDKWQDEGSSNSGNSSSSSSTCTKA
Sequence of Heat shock factor protein 1 (Homo sapiens) (Q00613 whole entry, looked up): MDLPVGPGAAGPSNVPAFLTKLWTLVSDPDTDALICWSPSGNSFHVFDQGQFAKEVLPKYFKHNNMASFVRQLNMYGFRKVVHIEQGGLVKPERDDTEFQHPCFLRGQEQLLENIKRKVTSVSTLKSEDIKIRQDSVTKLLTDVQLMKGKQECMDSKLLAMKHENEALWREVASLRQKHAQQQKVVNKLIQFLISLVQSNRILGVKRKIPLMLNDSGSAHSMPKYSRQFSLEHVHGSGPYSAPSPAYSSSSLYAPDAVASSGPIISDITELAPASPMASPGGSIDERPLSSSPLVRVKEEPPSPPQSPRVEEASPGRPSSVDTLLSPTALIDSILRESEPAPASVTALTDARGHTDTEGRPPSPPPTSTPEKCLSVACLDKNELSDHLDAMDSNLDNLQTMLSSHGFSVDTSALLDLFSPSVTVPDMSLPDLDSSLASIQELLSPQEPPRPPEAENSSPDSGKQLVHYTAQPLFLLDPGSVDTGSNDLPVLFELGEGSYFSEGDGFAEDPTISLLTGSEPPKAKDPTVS
Sequence of Signal transducer and activator of transcription 3 (Homo sapiens) (P40763 whole entry, looked up): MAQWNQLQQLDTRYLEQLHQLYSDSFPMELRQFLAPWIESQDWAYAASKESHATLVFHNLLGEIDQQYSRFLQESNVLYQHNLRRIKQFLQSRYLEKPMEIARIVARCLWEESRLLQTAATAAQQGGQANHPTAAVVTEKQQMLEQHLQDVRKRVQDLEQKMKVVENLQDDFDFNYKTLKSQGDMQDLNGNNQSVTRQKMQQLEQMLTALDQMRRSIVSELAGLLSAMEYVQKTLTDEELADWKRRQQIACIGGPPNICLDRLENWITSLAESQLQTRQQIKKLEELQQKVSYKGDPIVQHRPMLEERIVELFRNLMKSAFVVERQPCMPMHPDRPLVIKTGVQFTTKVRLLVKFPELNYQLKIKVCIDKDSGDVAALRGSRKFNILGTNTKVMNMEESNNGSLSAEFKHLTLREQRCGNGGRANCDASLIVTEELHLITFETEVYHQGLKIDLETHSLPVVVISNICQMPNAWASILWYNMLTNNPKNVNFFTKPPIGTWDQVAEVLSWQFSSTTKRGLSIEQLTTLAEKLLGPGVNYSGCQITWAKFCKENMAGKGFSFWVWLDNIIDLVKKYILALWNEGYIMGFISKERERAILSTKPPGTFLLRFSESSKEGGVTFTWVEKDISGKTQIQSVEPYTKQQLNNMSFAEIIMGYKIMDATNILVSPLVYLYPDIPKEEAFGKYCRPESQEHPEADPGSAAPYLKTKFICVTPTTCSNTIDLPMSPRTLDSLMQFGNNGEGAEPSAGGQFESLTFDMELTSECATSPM
Sequence of Paired box protein Pax-6 (Homo sapiens) (P26367 whole entry, looked up): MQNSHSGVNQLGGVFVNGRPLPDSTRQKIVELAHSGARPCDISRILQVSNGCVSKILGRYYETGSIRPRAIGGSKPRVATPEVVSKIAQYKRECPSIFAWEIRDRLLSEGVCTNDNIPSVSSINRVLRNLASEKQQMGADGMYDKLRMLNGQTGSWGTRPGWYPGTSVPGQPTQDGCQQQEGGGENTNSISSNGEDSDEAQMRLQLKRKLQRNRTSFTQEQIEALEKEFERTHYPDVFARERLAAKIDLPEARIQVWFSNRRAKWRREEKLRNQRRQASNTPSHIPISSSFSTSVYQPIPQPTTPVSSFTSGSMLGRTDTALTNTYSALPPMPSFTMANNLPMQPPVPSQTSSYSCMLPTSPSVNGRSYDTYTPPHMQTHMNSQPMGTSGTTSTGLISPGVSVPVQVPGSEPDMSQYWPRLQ

On to `O=S(=O)(O)c1ccc(Cl)cc1`, for which the compound was classed as inactive in experiment [1], in experiment [2], in experiment [3], in experiment [4], in experiment [5] and in [6]. Also, the call in [7], in experiment [8], in [9], in [10], in experiment [11] and in experiment [12] was inactive. Further, the compound was called inactive in experiment [13], in experiment [14], in experiment [15], in experiment [16], in [17] and in [18]. In addition, the compound was called inactive in experiment [19] and in [20].

For `CSc1ccc(Cl)cc1`, the compound was classed as inactive in experiment [1], in [2], in [3], in experiment [4], in experiment [5] and in [6]. The outcome in experiment [7], in experiment [8], in [9], in experiment [10], in [11] and in experiment [12] was inactive. Also, the outcome in [13], in [14], in experiment [15], in experiment [16], in [17] and in experiment [18] was inactive. Further, the compound was classed as inactive in experiment [19].

`C[Si](Cl)(Cl)CCC(F)(F)C(F)(F)C(F)(F)C(F)(F)C(F)(F)C(F)(F)F`: the result in [1], in [2], in experiment [3], in experiment [4], in [5] and in [6] was inactive. The compound was classed as inactive in [7], in experiment [8], in experiment [9], in experiment [10], in experiment [11] and in experiment [12]. The result in [13], in experiment [14], in experiment [15], in experiment [16], in experiment [17] and in experiment [18] was inactive. Besides, the outcome in [19] and in [20] was inactive.

Regarding `O=C(c1ccccc1)c1ccc(Cl)cc1`, the compound was called inactive in experiment [1], in experiment [2], in experiment [3], in experiment [4], in [5] and in experiment [6]. The outcome in [7], in experiment [8], in experiment [12], in experiment [14], in [15] and in experiment [16] was inactive. Besides, the result in experiment [17], in experiment [18], in experiment [19] and in [20] was inactive. Also, the AC50 was 153 µM (active) in [9], 57.5 µM (active) in experiment [10], 47.2 µM (active) in [11] and 27.5 µM (active) in [13].

As a reminder, the AC50 is the midpoint of the concentration-response curve, whichever way the signal moves.
